Screening results deposited in PubChem BioAssay by National Center for Advancing Translational Sciences (NCATS).
FLuc counter: qHTS profiling assay for firefly luciferase inhibitor/activator using purifed enzyme and Km concentrations of substrates (counterscreen for miR-21 project); AID 588342, 2011; purified FLuc, Km substrates, luminescence inhibition; 6.9% of 360,000 active; Potency, µM (top dose mostly 57.5 µM), usual class: inhibitors; note: nearly all actives have a fitted effect of over 55% in size
Target sequence (P08659 whole entry, looked up): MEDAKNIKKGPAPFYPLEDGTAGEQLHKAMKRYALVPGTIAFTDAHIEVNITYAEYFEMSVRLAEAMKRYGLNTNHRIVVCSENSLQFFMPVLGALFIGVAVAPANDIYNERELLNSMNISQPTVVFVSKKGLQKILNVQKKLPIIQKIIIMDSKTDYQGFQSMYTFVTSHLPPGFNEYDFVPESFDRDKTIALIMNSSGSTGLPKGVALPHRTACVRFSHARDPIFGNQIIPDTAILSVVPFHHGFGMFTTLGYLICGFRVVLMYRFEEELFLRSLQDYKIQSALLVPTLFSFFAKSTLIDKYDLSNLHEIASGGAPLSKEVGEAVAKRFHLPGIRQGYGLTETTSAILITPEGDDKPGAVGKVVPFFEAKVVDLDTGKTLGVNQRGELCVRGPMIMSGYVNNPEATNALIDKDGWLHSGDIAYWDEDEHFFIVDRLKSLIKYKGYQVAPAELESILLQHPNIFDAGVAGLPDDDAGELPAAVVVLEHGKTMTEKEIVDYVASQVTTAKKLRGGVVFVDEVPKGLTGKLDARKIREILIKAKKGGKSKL
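Biochemical qHTS of compounds, final roughly 60 µM downward over six points, against 10 nM purified firefly luciferase using Km concentrations of substrates (10 uM D-luciferin, 10 uM ATP) in Tris acetate pH 7.5 buffer; luminescence output.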
ELG1 genotoxic: qHTS screen for small molecules that induce genotoxicity in human embryonic kidney (HEK293T) cells expressing luciferase-tagged ELG1; 1.3% of 330,000 active; AID 504466, 2011; HEK293T ELG1-luciferase reporter, luminescence, 16 h; Potency, µM (titrated, usually from 46 µM), hits mostly activators; note: nearly all actives have a fitted effect of over 60% in size
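Genotoxic stress is detected as increased luminescence from luciferase-tagged ELG1 in HEK293T cells, measured with ONE-Glo after a 16 hr treatment at 37 °C.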
NPC1 prom act: qHTS Assay for NPC1 Promoter Activators. 2.4% of 320,000 active. AID 485313, 2010. Potency, µM (titrated, usually from 9.22 µM), actives largely listed as activators. Huh7 NPC1 promoter luciferase reporter, 24 h; note: nearly all actives have a fitted effect of over 60% in size
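NPC1 promoter–luciferase Huh7 cells; 24 h compound; luminescence.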
ELG1 repair inh: qHTS screen for small molecules that inhibit ELG1-dependent DNA repair in human embryonic kidney (HEK293T) cells expressing luciferase-tagged ELG1; HEK293T ELG1-luciferase reporter, luminescence, 16 h; DNA damage induced by 5-fluorouridine; Potency, µM (top dose mostly 46.1 µM), usual class: inhibitors; 2.3% of 330,000 active; AID 504467, 2011; note: nearly all actives have a fitted effect of over 55% in size
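Luminescence from the luciferase reporter, measured 30 min after ONE-Glo reagent at room temperature, was the read-out. Beforehand, 2,000 cells per well were exposed for 16 hr at 37 °C to 5-fluorouridine together with compound or vehicle.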
SMN2 splice up: qHTS Assay for Enhancers of SMN2 Splice Variant Expression; HEK293 SMN2-luciferase splicing reporter, luminescence, 30-36 h; Potency, µM (doses to about 46.1 µM), actives largely listed as activators; 2.8% of 210,000 active; AID 1458, 2008; note: nearly all actives have a fitted effect of over 55% in size
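HEK293 cells carry an SMN2 minigene-luciferase reporter in which exon 7 inclusion puts luciferase in frame. Cells were seeded at 2000 cells/well, attached for 10-12 hours, then exposed to compounds for 30-36 hours at 37C before ONE-Glo luminescence.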
Rab9 promoter act: qHTS Assay for Rab9 Promoter Activators | Potency, µM (series often up to 9.22 µM), hits mostly activators | 2.8% of 320,000 active | Huh7 Rab9 promoter-luciferase reporter, luminescence, 24 h; note: nearly all actives have a fitted effect of over 60% in size
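Luciferase signal after 10 min detection reagent at ambient indicates Rab9 promoter upregulation; stably transfected Huh7 cells were treated 24 h with compound in DMSO at 37 °C, 5% CO2.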
Numbers stand for hits; i = inactive; ? = inconclusive; nt = no result given; [ ] = another dose, or the depositor's remark. Compounds with a hit are over-represented: about 9.2% of the library has one in this group of screens. Calls come from the whole dose curve; as a rule, active = well fitted curve in the direction sought with a large enough effect; inconclusive = small, poorly fitted or top-dose-only effect, or another doubt; inactive = no such curve, though single readings can be large; an effect the other way counts as inactive or inconclusive.

SMILES	FLuc counter	ELG1 genotoxic	NPC1 prom act	ELG1 repair inh	SMN2 splice up	Rab9 promoter act
CCOC(=O)Cc1csc(NC(=O)c2ccc(Br)s2)n1	23.9µM	i	i	i	i	i
CCN(CC(=O)Nc1c(F)cccc1F)C(=O)/C=C/c1ccc2ccccc2n1	i	i	i	i	nt	i
O=C1c2ccccc2CN1CCSC(=S)N1CCSCC1	23.9µM	i	?	?	i	3.16µM
Cc1cccc(NC(=O)c2ccc(S(=O)(=O)N(C)C)cc2)n1	i	?	i	i	i	i
O=C(c1ccc(CSc2nc3ccncc3[nH]2)cc1)N1CCCCCC1	15µM	?	?	?	nt	?
CCOC(=O)CCNC(=O)Nc1ccc2nc(C)n(Cc3ccc(Cl)cc3)c(=O)c2c1	i	i	i	15µM	i	i
Cc1cccc(C(=O)Nc2ccc3c(c2)nc(C)n3C)c1	3.01µM	?	0.398µM	?	nt	0.316µM
Cc1ccc(-c2cc3ncc4c(n3n2)-c2cc(F)ccc2OC4)cc1	i	nt	nt	nt	i	nt
COc1ccc(C(=O)N2CCC3(CC2)CCN(c2ccncc2)CC3)cc1	nt	nt	nt	nt	i	nt
COCC(=O)N1CCC(Oc2ccc(C(=O)NCc3cc(C)no3)cc2)CC1	i	i	i	i	nt	i
CC(C)CNC(=S)N(Cc1ccco1)Cc1cc2cc3c(cc2[nH]c1=O)OCCO3	i	i	i	10.3µM	i	i
CC(C)c1ccc(CNC(=O)c2ccc(N3CCCC3)c(NC(=O)NCc3ccc(F)cc3)c2)cc1	i	nt	nt	nt	nt	nt
Cc1ccc2c(c1)c(=O)c(S(=O)(=O)c1ccc(F)cc1)cn2CC(=O)Nc1ccc2c(c1)OCO2	i	nt	nt	nt	i	nt
O=S(=O)(c1ccc2nc(-c3ccco3)c(-c3ccco3)nc2c1)N1CCOCC1	?	i	i	16µM	i	i
O=C(/C=C/c1ccc2c(c1)OCO2)NCCSCc1c(Cl)cccc1Cl	i	i	i	?	i	i
CCCC(=O)Oc1c(Sc2ccc(C)cc2)c(C)nn1-c1ccccc1	?	nt	nt	nt	i	nt
O=C(Nc1cnc2ccccn2c1=O)c1ccc(F)cc1	17µM	i	2.5µM	?	11µM	3.2µM
COc1ccc(N2C(=O)CSC2c2ccccc2[N+](=O)[O-])cc1 (stereo not given)	i	i	i	i	i	i
COc1ccc(CNc2nc3c(-c4ccccc4)nnn3c3ccccc23)cc1	i	nt	nt	nt	i	nt
CCN(CC(=O)NCC(=O)Nc1ccc(Br)cc1C)Cc1ccccc1	i	i	i	i	nt	i
Nc1nonc1C(=Nc1ccc(Br)cc1)NO	i	i	i	i	i	i
NC(=O)C1CCN(S(=O)(=O)Cc2ccccc2Cl)CC1	i	i	i	i	i	i
CC(=O)c1sc(Nc2nc(C)cc(C)n2)nc1C	i	i	i	i	i	i[1.84 µM]
COc1ccc(NC(=O)Nc2ccccn2)cc1OC	19µM	?	i	?	nt	i
CCOC(=O)COc1ccccc1/C=N\NC(=O)c1cc2c(ccc3ccccc32)o1	24µM	i	i	i	nt	i
SMILES	FLuc counter	ELG1 genotoxic	NPC1 prom act	ELG1 repair inh	SMN2 splice up	Rab9 promoter act
CCc1cc(C(=O)COc2ccc(F)cc2)c(O)cc1O	?	i	i	?	nt	i
CCc1ccn2cc(-c3ccc4c(c3)OCO4)nc2c1	0.06µM	0.18µM	?	?	nt	?
N/C(=N\OC(=O)c1cccs1)c1ccc(Cl)cc1	4.8µM	?	i	?	nt	?
O=C(N/N=C/c1coc2ccccc2c1=O)c1ccccc1	16.9µM	i	i	i	i	i
Cc1cc(=O)oc2cc(OCC(=O)N3CCN(c4ccccc4)CC3)c(Cl)cc12	19µM	i	i	i	nt	i
Cc1ccccc1-c1nc(Cc2ccc(Cl)cc2)no1	?	23µM	i	?	i	i
Nc1c(-c2ccc3c(c2)OCCO3)oc2ccccc2c1=O	9.53µM	10.3µM	?	?	nt	?
CCOC(=O)c1csc(NC(=O)CN2CCN(C)CC2)n1	i	i	i	?	nt	i
Cc1cc(C(=O)NC2CCCCC2)on1	i	i	i	i	nt	i
CN1CCN(NC(=O)c2cc(-c3ccc(Br)s3)nc3ccccc23)CC1	?	i	i	i	nt	i
COc1cccc(N=Nc2ccc(O)c3ncccc23)c1	6µM	?	i	?	nt	i
COc1ccc(NC(=O)CN(C)C(=O)c2ccc(S(=O)(=O)Nc3ccccc3F)cc2)cc1	13µM	i	i	i	nt	i
O=[N+]([O-])c1cc(CN2CCN(c3ccccc3)CC2)c(O)c2ncccc12	i	i	i	4.6µM	i	i
Cc1cc(Cl)c(S(=O)(=O)Nc2cccc(O)c2)cc1OCC(N)=O	i	i	i	i	4µM	i
COCCCNC(=O)c1ccccc1-c1cc(C)no1	i	i	i	i	nt	i
O=C(CCCNC(=O)c1ccc(Cl)cc1)Nc1ccccc1C(F)(F)F	i	i	i	i	nt	i
COc1ccc(OC)c(NC(=O)C2CCN(S(=O)(=O)c3c(C)noc3/C=C/c3ccc(C)cc3)CC2)c1	i	nt	nt	nt	nt	nt
CN(Cc1ccccc1)C(=O)COC(=O)C1CCN(S(=O)(=O)c2ccc3c(c2)OCCO3)CC1	i	i	i	i	nt	i
CCn1c(C)nc2cc(C(=O)NNC(=S)Nc3ccc(Cl)cc3Cl)ccc21	?	i	i	i	i	i
CCCCC(C(=O)O)C(C)CC(=O)Nc1nccs1 (stereo not given)	i	i	i	i	nt	i
Cc1ccc2nc(-c3cccs3)oc(=O)c2c1	9.5µM	i	i	?	i	i
CN1CCN(C(=O)/C=C/c2ccc3c(c2)OCO3)CC1	i	i	i	?	i	i
CCCn1cc(S(=O)(=O)c2ccccc2)c(=O)c2cc(CC)ccc21	i	i	i	i	nt	i
O=C(Cc1ccccc1)N/N=C/c1ccc2cccc(O)c2n1	19µM	i	i	i	nt	i
COc1cc(/C=N/N2CCN(c3ccccc3OC)CC2)ccc1OC(C)=O	19µM	i	i	?	nt	i
COCCn1c(CN2CCc3ccccc3C2)nc2c1c(=O)n(C)c(=O)n2C	i	i	i	6.5µM	i	i
COc1ccc(-c2noc(N3CCC(C(=O)Nc4ccccc4OC)CC3)n2)cc1	?	i	i	23.1µM	nt	i
O=C(CN(CC1CCCO1)C(=O)CNS(=O)(=O)c1ccc(Cl)cc1)NC1CCCC1 (stereo not given)	i	i	i	i	nt	i
